15 molecules from PubChem BioAssay (NCATS) can be followed below.

Experiment [1] is described as follows: Quantitative High-Throughput drug screen in 47 multiple myeloma cell lines against the NCATS MIPE library collection: OPM1_PLB cell viability assay (AID 1918989). Note: nearly all actives have a fitted effect of over 40% in size. An outline of the steps:
(§1)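 Readout: median RLU from CellTiter-Glo after 5 min at room temperature. Preceding step was 48 h drug treatment of 500 cells/well at 37 °C, 5% CO2, with DMSO-only and media-only control wells.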

Experiment [2] is described as follows: Quantitative High-Throughput drug screen in 47 multiple myeloma cell lines against the NCATS MIPE library collection: SKMM1_PLB cell viability assay (AID 1919863). Note: nearly all actives have a fitted effect of over 35% in size. Conditions: SKMM1 myeloma viability, CellTiter-Glo ATP, 48 h; viability: stronger effect = lower value. The gist of the method: as §1
(In general: In ATP-based viability assays light output follows the ATP content of the culture.)

The nature of experiment [3]: Quantitative High-Throughput drug screen in 47 multiple myeloma cell lines against the NCATS MIPE library collection: U266_ATCC cell viability assay (AID 1919864). Note: nearly all actives have a fitted effect of over 35% in size. The gist of the method: as §1
Experiment [4] is described as follows: Quantitative High-Throughput drug screen in 47 multiple myeloma cell lines against the NCATS MIPE library collection: XG1_PLB cell viability assay (AID 1919866). Note: nearly all actives have a fitted effect of over 35% in size. An outline of the steps: as §1
Experiment [5] can be described thus: Quantitative High-Throughput drug screen in 47 multiple myeloma cell lines against the NCATS MIPE library collection: PE2_PLB cell viability assay (AID 1919869). Note: nearly all actives have a fitted effect of over 35% in size. The gist of the method:
as §1

The nature of experiment [6]: Quantitative High-Throughput drug screen in 47 multiple myeloma cell lines against the NCATS MIPE library collection: PCM6_Riken cell viability assay (AID 1919870). Note: nearly all actives have a fitted effect of over 30% in size. An outline of the steps: as §1
The nature of experiment [7]: Quantitative High-Throughput drug screen in 47 multiple myeloma cell lines against the NCATS MIPE library collection: RPMI8226_ATCC cell viability assay (AID 1919871). Note: nearly all actives have a fitted effect of over 30% in size. An outline of the steps: as §1
Experiment [8] in a line: Quantitative High-Throughput drug screen in 47 multiple myeloma cell lines against the NCATS MIPE library collection: OPM2_DSMZ cell viability assay (AID 1919872). Note: nearly all actives have a fitted effect of over 30% in size. The gist of the method: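 Myeloma cell lines, 500 cells per well, exposed to MIPE 4.0 library compounds for 48 h at 37C, 5% CO2. Viability from ATP by CellTiter-Glo luminescence; normalised to DMSO (100%) and media-only (0%) wells.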

Experiment [9] is described as follows: Quantitative High-Throughput drug screen in 47 multiple myeloma cell lines against the NCATS MIPE library collection: KMS11_JCRBsus cell viability assay (AID 1919873). Note: nearly all actives have a fitted effect of over 50% in size. An outline of the steps: as §1
Experiment [10] in a line: Quantitative High-Throughput drug screen in 47 multiple myeloma cell lines against the NCATS MIPE library collection: KMS28BM_JCRB cell viability assay (AID 1919874). Note: nearly all actives have a fitted effect of over 35% in size. An outline of the steps:
as §1

Experiment [11] can be described thus: Quantitative High-Throughput drug screen in 47 multiple myeloma cell lines against the NCATS MIPE library collection: XG6_PLB cell viability assay (AID 1919865). Note: nearly all actives have a fitted effect of over 40% in size. An outline of the steps: as §1
Experiment [12] is described as follows: Quantitative High-Throughput drug screen in 47 multiple myeloma cell lines against the NCATS MIPE library collection: UTMC2_PLB cell viability assay (AID 1919868). Note: nearly all actives have a fitted effect of over 55% in size. Conditions: CellTiter-Glo ATP luminescence, 48 h; viability (% of DMSO control): at 45.8 µM (top of the series). An outline of the steps:
as §1

Experiment [13] in a line: Quantitative High-Throughput drug screen in 47 multiple myeloma cell lines against the NCATS MIPE library collection: VP6_DJ cell viability assay (AID 1919867). Note: nearly all actives have a fitted effect of over 40% in size. The gist of the method: as §1

Each structure is given as a SMILES string. Inconclusive results are not listed. A number with no mark means an inactive call. Active and inactive are the calls of the source. Calls come from the whole dose curve; as a rule, active = well fitted cell-killing curve with a large enough effect; inconclusive = small, poorly fitted or top-dose-only effect, or effect the other way; inactive = no such curve, though single readings can be large or run the other way.
Potency is the fitted concentration of half-maximal effect.

A word on the viability: it is a read-out of living cells in per cent, often relative to untreated cells. With `COc1ccc(CC2=NN3C([C@@H](CCc4ccccc4)[C@@H](C)O)=NC(C)C3C(=O)N2)cc1OC` (stereo partly drawn), the Potency in [1] is 2.64 µM (active). The viability in [2] was 138%. The Potency entry in experiment [3], in experiment [4], in experiment [5], in experiment [6], in experiment [7] and in experiment [8] was “inactive” each time. In addition, the Potency entry in experiment [9] and in [10] was “inactive” throughout.

With `Cc1ccc(NC(=O)c2cccc(C(C)(C)C#N)c2)cc1Nc1ccc2ncn(C)c(=O)c2c1`, the Potency was 14.8 µM (active) in [1]; 1.66 µM (active) in [2]; 18.7 µM (active) in experiment [3]; 5.26 µM (active) in experiment [11]; 5.9 µM (active) in experiment [5]; 16.6 µM (active) in experiment [8]. Moreover, the Potency in experiment [9] is 11.8 µM (active).

In the case of `OCCC#Cc1nc(-c2ccc(F)cc2)c(-c2ccncc2)n1CCCc1ccccc1`, the values for the Potency in [1], in experiment [4] and in experiment [5] were 18.7 µM (active), 18.7 µM (active) and 20.9 µM (active), respectively. For the same molecule, the viability in experiment [2] is 114%. For the same molecule, the Potency result in [3] is “inactive”.

For `OCCn1cc(-c2cnc3nnn(Cc4ccc5ncccc5c4)c3n2)cn1`, the Potency entry in experiment [1], in experiment [11], in experiment [4], in experiment [12], in [5] and in experiment [6] was “inactive” throughout. For the same molecule, the Potency result in experiment [7], in experiment [9] and in experiment [10] was “inactive” each time. Also, the Potency in experiment [2] is 16.6 µM (active); in experiment [3] it was 2.09 µM (active).

For the molecule `CCC(C)n1ncn(-c2ccc(N3CCN(c4ccc(OC[C@H]5CO[C@](Cn6cncn6)(c6ccc(Cl)cc6Cl)O5)cc4)CC3)cc2)c1=O` (stereo partly drawn), the Potency entry in [1], in [3], in experiment [4] and in experiment [5] was “inactive” each time. Also, the Potency in experiment [2] was 14.8 µM (active); in experiment [7], 3.32 µM (active); in [8] it was 4.69 µM (active); in [9], 1.32 µM (active).

As for `Cc1c(C)c2c(c(C)c1O)CCC(C)(COc1ccc(CC3SC(=O)NC3=O)cc1)O2` (stereo not drawn), the Potency result in experiment [1], in [3], in [4], in experiment [13], in experiment [7] and in experiment [10] was “inactive” in each case. Further, in experiment [2], the viability is 114%. The Potency in experiment [5] was 20.9 µM (active).

With `CS(=O)(=O)c1cccc(CNc2nc(Nc3ccc4c(c3)CCC(=O)N4)ncc2C(F)(F)F)c1`, the Potency was 18.7 µM (active) in [1]; 20.9 µM (active) in [2]; 18.7 µM (active) in experiment [3]; 11.8 µM (active) in experiment [4]; 5.26 µM (active) in [13]; 11.8 µM (active) in experiment [12]. Also, the Potency was 18.7 µM (active) in [5], 18.7 µM (active) in experiment [7] and 16.6 µM (active) in experiment [10].

Consider `Nc1nc2c(ncn2COCCO)c(=O)[nH]1`, for which the Potency result in [1], in experiment [3], in experiment [11], in [13], in [5] and in [7] was “inactive” throughout. Also, the Potency result in [8] and in [9] was “inactive” throughout. Besides, in experiment [2], the viability was 125%. In addition, the Potency in experiment [4] was 18.7 µM (active).

Consider `CO[C@@H]1[C@H](N(C)C(=O)c2ccccc2)C[C@H]2O[C@]1(C)n1c3ccccc3c3c4c(c5c6ccccc6n2c5c31)C(=O)NC4`, for which the Potency was 1.18 µM (active) in [1]; 8.33 µM (active) in [2]; 3.72 µM (active) in [3]; 0.935 µM (active) in experiment [4]; 0.418 µM (active) in experiment [13]; 0.935 µM (active) in experiment [12]. Moreover, the Potency in experiment [5] is 0.59 µM (active); in experiment [7] it was 7.43 µM (active); in [8] it was 3.72 µM (active); in [9], 1.87 µM (active); in [10], 2.96 µM (active).

Turning to `CNC(=O)c1ccc(C)c(-n2c(C)cc(OCc3ccc(F)cc3F)c(Br)c2=O)c1`, the Potency in experiment [1] was 13.2 µM (active); in experiment [11], 16.6 µM (active); in experiment [4], 6.62 µM (active); in [13], 16.6 µM (active). Also, the viability in experiment [2] was 116%. Moreover, the Potency result in experiment [3], in experiment [7] and in [10] was “inactive” each time.

As for `COc1ccc(COc2cc3oc(=O)c4cc(C(C)O)ccc4c3cc2OC)cc1` (stereo not drawn), the Potency in experiment [1] was 18.7 µM (active); in experiment [2], 20.9 µM (active); in experiment [3], 13.2 µM (active); in [4], 13.2 µM (active); in experiment [13] it was 14.8 µM (active); in experiment [12] it was 20.9 µM (active). Also, the Potency was 14.8 µM (active) in experiment [5] and 20.9 µM (active) in [7].

For the molecule `COc1ccc(-c2ccc3c(N4CCOCC4)nc(N4C[C@@H](C)O[C@@H](C)C4)nc3n2)cc1CO`, the Potency in experiment [1] is 0.935 µM (active); in experiment [2] it was 1.66 µM (active); in experiment [3], 0.332 µM (active); in experiment [4], 0.187 µM (active); in experiment [13], 0.296 µM (active); in experiment [12], 0.526 µM (active). Moreover, the Potency was 0.833 µM (active) in experiment [5]; 1.48 µM (active) in experiment [6]; 0.0935 µM (active) in experiment [7]; 1.18 µM (active) in experiment [8]; 0.059 µM (active) in experiment [9]; 1.32 µM (active) in experiment [10].

For `CCOC(=O)C1=C[C@]2(CC)CCCN3CCc4c(n1c1ccccc41)[C@@H]32`, the Potency in experiment [1] is 8.33 µM (active); in [2], 26.4 µM (active); in experiment [3] it was 16.6 µM (active); in experiment [11], 7.43 µM (active); in [4] it was 6.62 µM (active); in experiment [13] it was 9.35 µM (active). The Potency was 9.35 µM (active) in experiment [12]; 9.35 µM (active) in [5]; 8.33 µM (active) in experiment [6]; 14.8 µM (active) in [7]; 26.4 µM (active) in [8]; 8.33 µM (active) in experiment [9]. Further, in experiment [10], the Potency was 8.33 µM (active).

On to `CN1CCN(CCCN2c3ccccc3Sc3ccc(C(F)(F)F)cc32)CC1`, for which the Potency in [1] was 26.4 µM (active); in [3] it was 1.66 µM (active); in [4], 1.18 µM (active); in experiment [13], 2.09 µM (active); in experiment [12], 10.5 µM (active); in [5] it was 9.35 µM (active). The viability in experiment [2] is 123%. Besides, the Potency result in experiment [8] and in experiment [10] was “inactive” throughout.

Regarding `O=C1CCC(N2C(=O)c3ccccc3C2=O)C(=O)N1` (stereo not drawn), the Potency result in experiment [1], in [11], in experiment [5], in experiment [6], in experiment [8] and in [10] was “inactive” each time. The Potency in [2] is 23.5 µM (active); in experiment [3] it was 18.7 µM (active); in experiment [4] it was 3.72 µM (active).
